PMC13083723 (Patterns, 2026)
Screen size: about 5,400 compounds; about 190 (3.5%) showed an effect of 50% or more. The entries come from a sample that favours strong results as a whole.

test system: Vero-E6; test: primary screen, phospholipidosis by LipidTOX staining; higher = more effect of the substance; conditions: 10 µM
Method in brief: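 Single-concentration screen at 10 μM, with DMSO 0.1 v/v % and amiodarone 10 μM as controls. Read-out is LipidTOX Red phospholipid staining, which tolerates aldehyde fixation, in Vero-E6 cells.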

| SMILES | result_ITMP |
| --- | --- |
| COC(=O)C1=C(C)NC(C)=C(C(=O)OCCN2CCN(C(c3ccccc3)c3ccccc3)CC2)C1c1cccc([N+](=O)[O-])c1 (centres unmarked) | 11.6% |
| CN(C(=O)Cc1ccccc1)C(CN1CCCC1)c1ccccc1 (centres unmarked) | 6.1% |
| CC(C)Cc1ccc(C(C)C(=O)O)cc1 (centres unmarked) [R4A_0001344_001 / SPE_K14965640] | 1.58% |
| O=C(NCCN1CCC2(CC1)C(=O)NCN2c1cccc(F)c1)c1ccc2ccccc2c1 | 55.1% |
| CCC(=O)O[C@@H](OP(=O)(CCCCc1ccccc1)CC(=O)N1C[C@H](C2CCCCC2)C[C@H]1C(=O)[O-])C(C)C (some centres unmarked) | -3.03% |
| O=C(CCn1cnc2c(O)ncnc21)Nc1ccc(C(=O)O)cc1 | -5.54% |
| Cc1ccc(S(=O)(=O)[N-]Cl)cc1 | -2.26% |
| CN(C)CCC(c1ccc(Cl)cc1)c1ccccn1 (centres unmarked) [R4A_0004036_001 / SPE_A04553218] | 16% |
| C[C@H]1Oc2cc(cnc2N)-c2c(nn(C)c2C#N)CN(C)C(=O)c2ccc(F)cc21 [R4A_0001637_001 / SPE_A23124853] | -7.18% |
| C[C@]12CC[C@H](O)C[C@H]1CC[C@@H]1[C@@H]2CC[C@]2(C)[C@@](O)(c3ccoc3)CC[C@]12O | -7.29% |
| Cn1cnc([N+](=O)[O-])c1Sc1[nH]cnc2ncnc1-2 | -1.78% |
| CCCCCN(C)CCC(O)(P(=O)([O-])O)P(=O)(O)O | 3.23% |
| C[C@H](CCC(=O)NCCS(=O)(=O)O)[C@H]1CC[C@H]2[C@@H]3[C@@H](O)C[C@@H]4C[C@H](O)CC[C@]4(C)[C@H]3CC[C@]12C | 3.34% |
| CN1CCN(c2cc(-c3ccccc3)nc(N)n2)CC1 | 5.46% |
| NC(=O)OCCCc1ccccc1 | -6.09% |
| N[C@@H](Cc1ccc(I)cc1)C(=O)O | -0.07% |
| Cc1onc(-c2ccccc2Cl)c1C(=O)N[C@@H]1C(=O)N2[C@@H]1SC(C)(C)[C@@H]2C(=O)[O-] | 4.56% |
| Cc1ccccc1C(c1ccccc1C)N1C2CCC1CC(O)(c1ccccc1)C2 (centres unmarked) | -2.82% |
| C[C@H](CCC(=O)O)[C@H]1CC[C@H]2[C@@H]3C[C@H](O)[C@@H]4C[C@H](O)CC[C@]4(C)[C@H]3CC[C@]12C | 1.59% |
| CN(C)CC/C=C1\c2ccccc2Sc2ccc(Cl)cc21 | 51.1% |
| CC(C)(C)C(=O)CN1C(=O)[C@H](NC(=O)Nc2cccc(C(=O)O)c2)CN(C2CCCCC2)c2ccccc21 | -0.97% |
| C/C(=N\NC(=S)NNC(=S)Nc1ccccc1Cl)c1ccccn1 | -0.18% |
| CCNC(=O)N1CCN(CCCC(c2ccc(F)cc2)c2ccc(F)cc2)CC1 | 8.88% |
| CCCN1C[C@@H](NS(=O)(=O)N(CC)CC)C[C@@H]2Cc3c(O)cccc3C[C@H]21 | 0.96% |
| CCCC(=O)c1cc(F)ccc1OCC(O)CNC(C)(C)C (centres unmarked) | 20.3% |
| CO[C@H]1O[C@@H]2O[C@@]3(C)CC[C@H]4[C@H](C)CC[C@@H]([C@H]1C)[C@@]24OO3 | -0.98% |
| COC(=O)C(c1ccccc1)C1CCCCN1 (centres unmarked) | 10.3% |

| SMILES | result_ITMP |
| --- | --- |
| O=C(/C=C/c1c(C(=O)[O-])[nH]c2cc(Cl)cc(Cl)c12)Nc1ccccc1 | 0.43% |
| Cc1ccccc1N(C)C(=O)c1ccc(S(=O)c2nccs2)c([N+](=O)[O-])c1 (centres unmarked) | 70.1% |
| Cn1cc(-c2ccc3ncc(Cc4ccc5ncccc5c4)n3n2)cn1 | 3.96% |
| CCOC(=O)Nc1ccc2c(c1)N(C(=O)CCN1CCOCC1)c1ccccc1S2 | -8.3% |
| C=C1/C(=C\C=C2/CCC[C@]3(C)[C@@H]([C@H](C)/C=C/C=C/C(O)(CC)CC)CC[C@@H]23)C[C@@H](O)C[C@@H]1O | -2.42% |
| CC(O)COC[C@H]1OC2O[C@H]3[C@H](O)[C@@H](O)C(O[C@H]4[C@H](O)[C@@H](O)C(O[C@H]5[C@H](O)[C@@H](O)C(O[C@H]6[C@H](O)[C@@H](O)C(O[C@H]7[C@H](O)[C@@H](O)C(O[C@H]8[C@H](O)[C@@H](O)C(O[C@H]1[C@H](O)[C@H]2O)O[C@@H]8COCC(C)O)O[C@@H]7COCC(C)O)O[C@@H]6COCC(C)O)O[C@@H]5COCC(C)O)O[C@@H]4COCC(C)O)O[C@@H]3COCC(C)O (some centres unmarked) | -3.69% |
| CN1C2CC(O)[C@H]1C[C@@H](OC(=O)[C@H](CO)c1ccccc1)C2 (mixture of isomers) | -3.11% |
| COc1cc2c(cc1F)C(c1ccccc1Cl)=NC1=C(C)NNC1=N2 | -1.52% |
| CN1CCC[C@@H]1CCO[C@](C)(c1ccccc1)c1ccc(Cl)cc1 | 90.6% |
| CC(=O)c1ccc2c(c1)N(CCCN1CCC(CCO)CC1)c1ccccc1S2 | 50.4% |
| Clc1ccc2c(N3CCN(CCCN4CCN(c5ccnc6cc(Cl)ccc56)CC4)CC3)ccnc2c1 | 6.97% |
| CC(C)Oc1ccc(-c2nc(-c3cccc4c3CCC4NCCC(=O)O)no2)cc1C#N (centres unmarked) | -0.21% |
| CCOC(=O)c1cc2ccc(O)cc2oc1=O | -3.11% |
| COc1ccccc1N1CCN(CCCCNC(=O)c2ccc(-c3ccc(C(C)=O)cc3)cc2)CC1 | 6.35% |
| COc1ccc2nc3ccc(Cl)cc3c(SCCCN)c2c1 | -9.55% |
| OCCN1CCN(CCCN2c3ccccc3Sc3ccc(C(F)(F)F)cc32)CC1 | 60.4% |
| COc1ccc2c(c1)c(C1=C(c3c[nH]c4ccccc34)C(=O)NC1=O)cn2CCCN(C)C | 120% |
| C[C@H](N)C(=O)N[C@@]1(C(=O)O)C[C@@H](Sc2nnc[nH]2)[C@H]2[C@H](C(=O)O)[C@H]21 | -1.74% |
| C[N+]1([O-])[C@@H]2C[C@@H](OC(=O)[C@H](CO)c3ccccc3)C[C@H]1[C@@H]1O[C@@H]12 (some centres unmarked) | -4.04% |
| Cc1c(C(=O)Nc2ccc(N3C[C@@H](C)O[C@@H](C)C3)nc2)cccc1-c1ccc(OC(F)(F)F)cc1 | -6.29% |
| C[C@]12CCC(=O)C=C1CC[C@@H]1[C@@H]2CC[C@@]2(C)[C@H]1CC[C@]2(O)C(=O)CO | -5.73% |
| OCCNC1CCCc2c1[nH]c1ccc(-c3ccccc3)cc21 (centres unmarked) | 89.4% |
| C[C@H]1CC2C([C@@H](O)C[C@@]3(C)C2CC[C@]3(O)C(=O)COC(=O)CCC(=O)[O-])[C@@]2(C)C=CC(=O)C=C12 (some centres unmarked) | -6.49% |
| C(=C\c1ccccc1)/CN1CCN(CCOC(c2ccccc2)c2ccccc2)CC1 | 7.08% |
| O=C(Nc1ccccc1)OCC(CN1CCCCC1)OC(=O)Nc1ccccc1 (centres unmarked) | 54.4% |
| COc1cc(C(=O)OCCCN2CCCN(CCCOC(=O)c3cc(OC)c(OC)c(OC)c3)CC2)cc(OC)c1OC | 58.7% |
